Source: PubChem BioAssay AID1159580 (chemical genetic matrix, 2015)
Among all 5,500 compounds or so, about 2,000 (36%) were called active. Inconclusive results (about 18%) are left out. Cut-off read from the data, not from the text of the source: active = normalized growth mostly below about 0.91 (no sharp cut-off); inconclusive = no clear call, values can overlap the other calls; inactive = mostly above about 0.92. The list shows a part of the results.

Test: chemical genetic growth profiling, strain panel (AID 1159580);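 note: tested at 20 µM; growth read once vehicle control cultures reached saturation at 30 °C; 1 = growth at the plate median or of vehicle wells; lower values mean less growth of the strain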
Conditions: growth OD

Measured: normalized growth

CCC(=O)O[C@]1(C(=O)CCl)[C@@H](C)CC2C3CCC4=CC(=O)C=C[C@]4(C)[C@@]3(F)[C@@H](O)C[C@@]21C (stereo partly specified)
inactive: S. cerevisiae deletion strains, locus YJR043C, strain POL32, active compounds read low 0.982 | S. cerevisiae deletion strains, locus YJR066W, strain TOR1, active compounds read low 0.952 | S. cerevisiae deletion strains, locus YKL009W, strain mrt4, active compounds read low 1.01 | S. cerevisiae deletion strains, locus YKL068W, active compounds read low 0.972 | S. cerevisiae deletion strains, locus YKL085W, strain MDH1 (second series), active compounds read low 0.985 | S. cerevisiae deletion strains, locus YKL085W, strain MDH1, active compounds read low 0.985 | S. cerevisiae deletion strains, locus YKL160W, strain elf1, active compounds read low 1.02 | S. cerevisiae deletion strains, locus YKL190W, strain CNB1, active compounds read low 0.981 | S. cerevisiae deletion strains, locus YKR001C, strain vps1, active compounds read low 0.988 | S. cerevisiae deletion strains, locus YKR026C, strain gcn3, active compounds read low 1.03 | S. cerevisiae deletion strains, locus YKR091W, strain srl3, active compounds read low 1.02 | S. cerevisiae deletion strains, locus YLL001W, strain dnm1, active compounds read low 1.02 | S. cerevisiae deletion strains, locus YLL026W, active compounds read low 1.01 | S. cerevisiae deletion strains, locus YLL041C, strain sdh2, active compounds read low 1.01 | S. cerevisiae deletion strains, locus YLR027C, strain aat2, active compounds read low 1.02 | S. cerevisiae deletion strains, locus YLR039C, strain RIC1, active compounds read low 0.959 | S. cerevisiae deletion strains, locus YLR058C, strain SHM2, active compounds read low 0.983 | S. cerevisiae deletion strains, locus YLR102C, strain apc9, active compounds read low 0.985 | S. cerevisiae deletion strains, locus YLR113W, strain HOG1, active compounds read low 0.982 | S. cerevisiae deletion strains, locus YLR221C, strain rsa3, active compounds read low 1.03 | S. cerevisiae deletion strains, locus YLR258W, strain gsy2, active compounds read low 1.02 | S. cerevisiae deletion strains, locus YLR262C, strain YPT6 (second series), active compounds read low 1.02 | S. cerevisiae deletion strains, locus YLR262C, strain YPT6, active compounds read low 0.941 | S. cerevisiae deletion strains, locus YLR268W, strain sec22, active compounds read low 0.961 | S. cerevisiae deletion strains, locus YLR320W, strain mms22, active compounds read low 1.04 | S. cerevisiae deletion strains, locus YLR330W, strain CHS5, active compounds read low 0.971 | S. cerevisiae deletion strains, locus YLR342W, strain FKS1 (second series), active compounds read low 0.999 | S. cerevisiae deletion strains, locus YLR342W, strain FKS1, active compounds read low 1.02 | S. cerevisiae deletion strains, locus YLR357W, strain rsc2, active compounds read low 1.05 | S. cerevisiae deletion strains, locus YLR370C, strain arc18, active compounds read low 1.02 | S. cerevisiae deletion strains, locus YLR371W, strain rom2, active compounds read low 0.976 | S. cerevisiae deletion strains, locus YLR384C, strain iki3, active compounds read low 1.04 | S. cerevisiae deletion strains, locus YLR418C, strain cdc73, active compounds read low 0.969 | S. cerevisiae deletion strains, locus YML016C, strain PPZ1, active compounds read low 0.988 | S. cerevisiae deletion strains, locus YML032C, strain rad52, active compounds read low 0.985 | S. cerevisiae deletion strains, locus YML120C, strain ndi1, active compounds read low 1 | S. cerevisiae deletion strains, locus YML124C, strain tub3, active compounds read low 0.993 | S. cerevisiae deletion strains, locus YMR058W, strain fet3, active compounds read low 1.02 | S. cerevisiae deletion strains, locus YMR078C, strain ctf18, active compounds read low 0.983 | S. cerevisiae deletion strains, locus YMR125W, strain sto1, active compounds read low 1.02 | S. cerevisiae deletion strains, locus YMR129W, active compounds read low 1.02 | S. cerevisiae deletion strains, locus YMR205C, strain PFK2, active compounds read low 1.04 | S. cerevisiae deletion strains, locus YMR223W, strain ubp8, active compounds read low 0.982 | S. cerevisiae deletion strains, locus YMR231W, strain pep5, active compounds read low 1.02 | S. cerevisiae deletion strains, locus YMR263W, strain SAP30, active compounds read low 0.987 | S. cerevisiae deletion strains, locus YMR307W, strain GAS1, active compounds read low 0.87 | S. cerevisiae deletion strains, locus YNL067W, strain RPL9B, active compounds read low 0.992 | S. cerevisiae deletion strains, locus YNL071W, strain lat1, active compounds read low 1.02 | S. cerevisiae deletion strains, locus YNL183C, strain NPR1, active compounds read low 0.935 | S. cerevisiae deletion strains, locus YNL209W, strain ssb2, active compounds read low 1.01 | S. cerevisiae deletion strains, locus YNL233W, strain BNI4, active compounds read low 1.01 | S. cerevisiae deletion strains, locus YNL248C, strain rpa49, active compounds read low 1.02 | S. cerevisiae deletion strains, locus YNL250W, strain rad50, active compounds read low 0.988 | S. cerevisiae deletion strains, locus YNL271C, strain bni1, active compounds read low 0.963 | S. cerevisiae deletion strains, locus YNL298W, strain CLA4, active compounds read low 0.964 | S. cerevisiae deletion strains, locus YNL307C, strain MCK1, active compounds read low 0.987 | S. cerevisiae deletion strains, locus YNL322C, strain KRE1 (second series), active compounds read low 1.03 | S. cerevisiae deletion strains, locus YNL322C, strain KRE1, active compounds read low 0.988 | S. cerevisiae deletion strains, locus YNR049C, strain mso1, active compounds read low 1.01 | S. cerevisiae deletion strains, locus YNR052C, strain pop2, active compounds read low 0.988 | S. cerevisiae deletion strains, locus YOL006C, strain TOP1, active compounds read low 0.958 | S. cerevisiae deletion strains, locus YOL012C, strain htz1 0.831 | S. cerevisiae deletion strains, locus YOL147C, strain pex11, active compounds read low 0.986 | S. cerevisiae deletion strains, locus YOR001W, strain rrp6, active compounds read low 1.03 | S. cerevisiae deletion strains, locus YOR061W, strain CKA2, active compounds read low 0.978 | S. cerevisiae deletion strains, locus YOR069W, strain VPS5, active compounds read low 0.978 | S. cerevisiae deletion strains, locus YOR070C, strain gyp1, active compounds read low 1.02 | S. cerevisiae deletion strains, locus YOR080W, strain dia2, active compounds read low 1.03 | S. cerevisiae deletion strains, locus YOR083W, strain WHI5, active compounds read low 1.02 | S. cerevisiae deletion strains, locus YOR106W, strain vam3, active compounds read low 1.02 | S. cerevisiae deletion strains, locus YOR136W, strain idh2, active compounds read low 0.995 | S. cerevisiae deletion strains, locus YOR144C, strain elg1, active compounds read low 0.997 | S. cerevisiae deletion strains, locus YOR184W, strain ser1, active compounds read low 0.986 | S. cerevisiae deletion strains, locus YOR231W, strain MKK1, active compounds read low 0.959 | S. cerevisiae deletion strains, locus YOR265W, strain rbl2, active compounds read low 1.02 | S. cerevisiae deletion strains, locus YOR270C, strain vph1, active compounds read low 0.984 | S. cerevisiae deletion strains, locus YOR290C, strain snf2, active compounds read low 1.02 | S. cerevisiae deletion strains, locus YOR316C, strain cot1, active compounds read low 0.991 | S. cerevisiae deletion strains, locus YPL051W, strain arl3, active compounds read low 1.02 | S. cerevisiae deletion strains, locus YPL055C, strain LGE1, active compounds read low 1.01 | S. cerevisiae deletion strains, locus YPL078C, strain atp4, active compounds read low 1.02 | S. cerevisiae deletion strains, locus YPL106C, strain sse1, active compounds read low 1.06 | S. cerevisiae deletion strains, locus YPL240C, strain hsp82, active compounds read low 1.01 | S. cerevisiae deletion strains, locus YPL241C, strain CIN2, active compounds read low 0.981 | S. cerevisiae deletion strains, locus YPL256C, strain CLN2, active compounds read low 0.961 | S. cerevisiae deletion strains, locus YPR119W, strain clb2, active compounds read low 0.981 | S. cerevisiae deletion strains, locus YPR141C, strain kar3, active compounds read low 0.967 | S. cerevisiae deletion strains, locus YPR163C, strain tif3, active compounds read low 0.956 | S. cerevisiae deletion strains, locus YPR167C, strain met16, active compounds read low 0.978 | S. cerevisiae deletion strains, strain wtn01, active compounds read low 0.998 | S. cerevisiae strains, strain wild type, active compounds read low 0.98
